Reference: the supplement of paper PMC9337992
± gives the standard deviation of the averaged measurements.

Tested on: MDAMB436
Test: cell proliferation (confluence) relative to DMSO control; higher = less growth inhibition
Conditions: 5 uM; 6 d
Experimental: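 Epigenetic chemical probe screen: 15 TNBC cell lines, 500 cells per well in 384-well plates, treated with 5 uM of each of 36 SGC probes for 6 d. Confluency was imaged by IncuCyte ZOOM and normalised to DMSO control wells. Four replicate wells per compound.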

Row | Compound | cell proliferation [%]
1 | O=C(O)CNC(=O)c1c(O)c2ccccc2n(Cc2ccccc2)c1=O | 96.4 ± 0.42
2 | c1ccc([C@@H]2C[C@H]2NC2CCNCC2)cc1 | 93.8 ± 3.3
3 | COc1cc(C(=O)N2CC[C@@H](O)[C@@H](N)C2)cc2nc(-c3cc4ccccc4n3CC3CC3)n(C)c12 | 76.4 ± 6.2
